Test results from PubChem BioAssay (EPA / NIEHS).
Where a structure was tested more than once in an assay, its records may differ in their call. Active and inactive are the calls of the source. The calls were made as follows: active = hit-call score of the fitted dose curve at least 0.9, where 1 is the maximum; inactive = score below 0.9.

assay: ATG_SREBP_CIS: Attagene CIS-FACTORIAL HepG2 Assay for human Sterol Regulatory Element Binding (SREBP) (AID 2282962); conditions: HepG2 Attagene cis-factorial SREBP reporter, mRNA; actives raise or lower the signal
Protocol: ATG_CIS is a cell-based, multiplexed-readout assay that uses HepG2, a human liver cell line, with measurements taken at 24 hours after chemical dosing in a 24-well plate.ATG_SREBP_CIS is one of 52 assay component(s) measured or calculated from the ATG_CIS assay. It is designed to make measurements of mRNA induction, a form of inducible reporter, as detected with fluorescence intensity signals by Reverse transcription polymerase chain reaction (RT-PCR) and Capillary electrophoresis technology.Data from the assay component ATG_SREBP_CIS was analyzed into 1 assay endpoint. This assay endpoint, ATG_SREBP_CIS, was analyzed with bidirectional fitting relative to DMSO as the negative control and baseline of activity. Using a type of inducible reporter, measures of mRNA for gain or loss-of-signal activity can be used to understand the reporter gene at the transcription factor-level as they relate to the gene SREBF1. Furthermore, this assay endpoint can be referred to as a primary readout, because this assay has produced multiple assay endpoints where this one serves a reporter gene function. To generalize the intended target to other relatable targets, this assay endpoint is annotated to the dna binding intended target family, where the subfamily is basic helix-loop-helix leucine zipper.
Human liver HepG2 cells are transiently transfected with multiple reporter transcription units (MRTUs) in 6-well plates using FuGene 6 reagent (Roche; 3 ml FuGene/1 mg DNA). The MRTU constructs are regulated by a cis-regulating element (promoter). […] A major difference between the CIS and TRANS system is that in CIS activities of endogenous TFs are measured, whereas the TRANS assay evaluates changes in activities of exogenous, chimeric NR-Gal4 proteins. […] At the end of 24 hour incubation, total RNA was isolated using TriZol reagent (Invitrogen). The isolated RNA is then reverse-transcribed using oligo(dT) primer and Mo-MLV reverse transcriptase (Invitrogen) with DNAse I (Ambion) treatment for 30 min. The one-tenth of the produced cDNA was amplified by PCR using Taq DNA polymerase (Invitrogen) and two reporter sequence-specific primers. The PCR products were fluorescently labeled by primer extension with 6-arboxyfluorescein (6-FAM) 5'-labeled reporter sequence-specific primer (2 min at 95 C, 20 s at 68 C and 10 min at 72 C) and these products were digested with 5U of HpaI (New England Biolabs) for 2h at 37 C. The fragments were purified using Qiaquick PCR columns (Qiagen), analyzed on an ABI 3130xL genetic analyzer (Applied Biosystems) with peak positions identified by using a set of X-rhodamine (ROX)-labeled MapMarker1000 molecular weight standards (BioVentures). The raw capillary electrophoresis data was processed using Attagraph software (Attagene).

SMILES	outcome	AC50
COC(=O)c1ccc(I)cc1S(=O)(=O)NC(=O)Nc1nc(C)nc(OC)n1	inactive	–
Cc1nn(C)c(Oc2ccccc2)c1C=NOCc1ccc(C(=O)OC(C)(C)C)cc1	inactive	–
CCCCOC(=O)C(C)Oc1ccc(Oc2ccc(C(F)(F)F)cn2)cc1 (stereo not given)	inactive	–
C#C[C@]1(O)CC[C@H]2[C@@H]3CCC4=CC(=O)CC[C@@H]4[C@H]3CC[C@@]21CC	inactive	–
O=C(O)c1ccccc1	inactive	–
COC(=O)c1ccccc1S(=O)(=O)NC(=O)Nc1nc(OC(F)F)cc(OC(F)F)n1	inactive	–
COC(=O)c1c(Cl)nn(C)c1S(=O)(=O)NC(=O)Nc1nc(OC)cc(OC)n1	inactive	–
CCNc1nc(N)nc(Cl)n1	inactive	–
C#CCOC(=O)[C@@H](C)Oc1ccc(Oc2ncc(Cl)cc2F)cc1	inactive	–
COc1nc(C)nc(NC(=O)NS(=O)(=O)c2ccccc2OCCCl)n1	inactive	–
CCOC(=O)c1ccc(O)cc1	inactive	43.7 µM (active)
CCN(CC)C(=O)c1cccc(C)c1	inactive	–
COC(=O)c1ccc(CNS(C)(=O)=O)cc1S(=O)(=O)NC(=O)Nc1nc(OC)cc(OC)n1	inactive	–
CCN(Cc1c(F)cccc1Cl)c1c([N+](=O)[O-])cc(C(F)(F)F)cc1[N+](=O)[O-]	inactive	–
CCCOC(=O)c1ccc(C(=O)OCCC)nc1	inactive	–
CCCOC(=O)NCCCN(C)C	inactive	–
O=C(c1ccccc1)C1CCCCC1	inactive	–
CCOC(=O)NCCOc1ccc(Oc2ccccc2)cc1	inactive	–
C[C@]12CC[C@@H]3c4ccc(O)cc4C[C@@H](CCCCCCCCCS(=O)CCCC(F)(F)C(F)(F)F)[C@H]3[C@@H]1CC[C@@H]2O (stereo not given in full)	inactive	–
CC1(C)C(C=C(Cl)Cl)C1C(=O)OCc1cccc(Oc2ccccc2)c1 (stereo not given)	inactive	–

SMILES	outcome	AC50
OB(O)O	inactive	–
CCCCOC(=O)[C@@H](C)Oc1ccc(Oc2ccc(C(F)(F)F)cn2)cc1	inactive	–
S=C([S-])NCCNC(=S)[S-].[Mn+2]	inactive	–
CN(C)C(=O)Nc1ccc(Cl)c(Cl)c1	inactive	–
COC(=O)c1cccc(C)c1S(=O)(=O)NC(=O)Nc1nc(OCC(F)(F)F)nc(N(C)C)n1	inactive	–
S=C(S)NCCNC(=S)S.[Mn+2].[S-]C([S-])=NCCN=C([S-])[S-].[Zn+2]	inactive	–
N#CSCSc1nc2ccccc2s1	inactive	–
COC(=O)c1ccccc1C(=O)O	inactive	–
CCSC(=O)N(CC(C)C)CC(C)C	inactive	–
CCOC(=O)C(C)Oc1ccc(Oc2cnc3cc(Cl)ccc3n2)cc1 (stereo not given)	inactive	–
COC(=O)CSc1cc(N=c2sc(=O)n3n2CCCC3)c(F)cc1Cl	inactive	–
CCCN(CCC)C(=O)SCC	inactive	–
CCCCOCCOCCOCc1cc2c(cc1CCC)OCO2	inactive	–
COc1c(Cl)ccc(Cl)c1C(=O)O	inactive	–
C[C@]12C[C@H](O)[C@H]3[C@@H](CCC4=CC(=O)CC[C@@]43C)[C@@H]1CC[C@@H]2C(=O)CO	inactive	–
O=C(c1ccc(O)cc1O)c1ccc(O)cc1O	inactive	–
CCCCCOC(=O)COc1cc(N2C(=O)C3=C(CCCC3)C2=O)c(F)cc1Cl	inactive	–
CCC(C)OC(=O)N1CCCCC1CCO (stereo not given)	inactive	–
CC(=O)[C@H]1CC[C@H]2[C@@H]3CCC4=CC(=O)CC[C@]4(C)[C@H]3CC[C@]12C	–	33.4 µM (active) [middle of 4 runs]
